SMILES strings stand for the structures. Hit rate of the full screen: of about 220,000 compounds, fewer than 10 were called active. Inconclusive results (about 92%) are left out. The rule behind the calls is not given here. A selection follows.

The target of this test is Guanine nucleotide-binding protein G(o) subunit alpha (Homo sapiens) + Regulator of G-protein signaling 19 (Homo sapiens) (UniProt P09471+P49795). The test can be described thus: regulators of RGS19 binding to Galphao, biochemical, multiplexed bead flow cytometry (AID 1440).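 Note: fluorescent Galpha o activated by aluminum fluoride binding bead-coupled RGS19.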 Conditions: at 10 µM. (A flow cytometer gives signals particle by particle.)
Sequence of Guanine nucleotide-binding protein G(o) subunit alpha (Homo sapiens) + Regulator of G-protein signaling 19 (Homo sapiens) (P09471 whole entry, looked up): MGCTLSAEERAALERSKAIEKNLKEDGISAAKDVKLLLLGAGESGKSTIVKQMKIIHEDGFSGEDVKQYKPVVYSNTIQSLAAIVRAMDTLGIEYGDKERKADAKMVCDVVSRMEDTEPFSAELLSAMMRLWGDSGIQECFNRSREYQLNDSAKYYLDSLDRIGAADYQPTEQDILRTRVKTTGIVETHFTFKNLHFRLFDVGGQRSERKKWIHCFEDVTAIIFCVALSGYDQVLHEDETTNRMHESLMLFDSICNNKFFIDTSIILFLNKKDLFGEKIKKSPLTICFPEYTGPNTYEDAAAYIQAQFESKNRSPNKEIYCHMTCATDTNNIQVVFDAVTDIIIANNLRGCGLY
Sequence of Guanine nucleotide-binding protein G(o) subunit alpha (Homo sapiens) + Regulator of G-protein signaling 19 (Homo sapiens) (P49795 whole entry, looked up): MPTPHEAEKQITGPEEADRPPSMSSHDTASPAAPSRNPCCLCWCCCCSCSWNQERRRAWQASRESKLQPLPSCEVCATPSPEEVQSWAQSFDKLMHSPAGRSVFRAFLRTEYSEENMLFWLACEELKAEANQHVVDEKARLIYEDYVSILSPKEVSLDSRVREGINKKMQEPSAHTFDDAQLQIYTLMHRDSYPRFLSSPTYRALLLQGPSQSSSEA
Consider `COC(/C=C/Nc1ccc(C)cc1)=C(C#N)C#N`, for which the binding response (% of control) was determined as 71.7%.

Take `COc1ccccc1/C=C/C(=O)OCC(=O)c1c(N)n(C)c(=O)n(C)c1=O`: the binding response (% of control) was 109%.

For `CCN(CC(=O)Nc1ccccc1OC)C(=O)C1CC2C=CC1C2` (stereo unspecified), the binding response (% of control) came out at 180%.

Consider `CCN(CC)C(=O)c1sc(NC(=O)c2cccnc2)c(C(=O)OC)c1C`, for which the binding response (% of control) turned out to be 128%.

On to `CN1C(=O)C2(N=c3ccccc3=N2)c2ccccc21`, for which the binding response (% of control) is 103%.

In the case of `CS(=O)(=O)N1CCN(C(=O)c2cc(-c3cccs3)nc3ccccc23)CC1`, the binding response (% of control) amounted to 103%.

For the compound `O=C(O)c1cc(-c2ccccn2)n[nH]1`, the binding response (% of control) is 106%.

In the case of `Cc1cc(C)cc(-n2c(C)c3c(C)nnc(C)c3c2C)c1`, the binding response (% of control) amounted to 121%.

With `OC1C2(Cc3ccccc3)CN3CCN(C2)CC1(Cc1ccccc1)C3` (stereo unspecified), the binding response (% of control) amounted to 71.2%.

For the compound `COc1cc(S(=O)(=O)NCCc2ccc3c(c2)OCO3)ccc1-n1cnnn1`, the binding response (% of control) was found to be 25.7%.

For the compound `COC(=O)c1ccccc1OC(=O)c1ccc(Br)o1`, the binding response (% of control) amounted to 102%.

Take `CC(C)CNC(=O)COC(=O)c1ccc(Cl)c(S(N)(=O)=O)c1`: the binding response (% of control) was 107%.

On to `O=C(Nc1ccccc1N1CCOCC1)c1cccc([N+](=O)[O-])c1`, for which the binding response (% of control) is 123%.

Turning to `O=C(Nc1cccc(-c2cnc3ccccc3n2)c1)c1ccco1`, the binding response (% of control) stood at 147%.

Turning to `COc1ccccc1N(C(C)=O)C1SC(=O)N(c2ccccc2)C1=O` (stereo unspecified), the binding response (% of control) is 70.1%.

As for `CCOC(=O)N1CCN(C(=O)CCNS(=O)(=O)c2cc(Br)cnc2N)CC1`, the binding response (% of control) was determined as 93.9%.

`Cc1ccc(S(=O)(=O)N(Cc2ccccc2)Cc2ccco2)cc1`: the binding response (% of control) turned out to be 92.7%.

For the compound `COc1cc(/C=N/NC(=O)Cc2ccccc2)ccc1Oc1ccc([N+](=O)[O-])cc1[N+](=O)[O-]`, the binding response (% of control) came to 107%.

For `CCOCCCNC(=O)C(c1ccccc1)N(Cc1cccs1)C(=O)CNC(=O)c1ccccc1` (stereo unspecified), the binding response (% of control) stood at 222%.

With `O=C1CC2(CON=C2c2ccc(F)cc2)C(=O)N1c1ccc(F)cc1` (stereo unspecified), the binding response (% of control) came to 72.5%.

Regarding `CCOC(=O)C(=O)Nc1ccccc1C(=O)Nc1ccc(OC)cc1`, the binding response (% of control) amounted to 101%.

As to `CCC(C)[C@H](NC(=O)N1CCCC1)C(=O)OC` (stereo partly specified), the binding response (% of control) was 117%.

Regarding `COc1ccc(C)cc1S(=O)(=O)N(CC(=O)O)c1ccc(F)cc1`, the binding response (% of control) is 102%.

As for `CCOC(=O)C1=C(c2ccccc2)OC(N)=C(C#N)C1C(C)C` (stereo unspecified), the binding response (% of control) amounted to 109%.

Take `CS(=O)(=O)N1CCCC(C(=O)NCCc2ccccc2)C1` (stereo unspecified): the binding response (% of control) amounted to 71.4%.

In the case of `O=C(NC1(C(F)(F)F)C(=O)Nc2c1c(=O)[nH]c(=O)n2Cc1ccccc1)c1ccc(Cl)cc1` (stereo unspecified), the binding response (% of control) was determined as 108%.

Turning to `COC(=O)CCN(c1ccccc1)S(=O)(=O)c1ccc(OC)cc1`, the binding response (% of control) turned out to be 38.5%.

On to `CNC(=O)c1c(N)sc2c1CCCCC2`, for which the binding response (% of control) was 60.7%.

`COC(=O)c1ccccc1NC(=S)NC(=O)COc1ccc(C(C)C)cc1`: the binding response (% of control) was 284%.

In the case of `CCNC(=S)NNC(=O)Nc1ccccc1`, the binding response (% of control) amounted to 89.6%.

Regarding `COC(=O)c1cn(NC(=O)C2COc3ccccc3O2)c(=O)c2ccccc12` (stereo unspecified), the binding response (% of control) came to 40.7%.

For the origin of these results see PubChem BioAssay AID1440 (NMMLSC, 2008).
